Screening results as filed in PubChem.
ATXN2 expr inh: inhibitors of ATXN2 expression; AID 1745845; Potency, µM (doses to about 57 µM), most hits filed as inhibitors; HEK-293 ATXN2-luciferase reporter, luminescence, 24 h; hit rate 0.72% among 360,000; also: nearly all actives have a fitted effect of over 55% in size
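ATXN2-luciferase reporter cells (luciferase flanked by upstream and downstream ATXN2 gene portions) were treated 24 h at 37 °C with compounds at up to 57 uM. SteadyGlo luminescence gave expression; GF-AFC fluorescence gave viability.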
IL-1B inflam inh: inhibitors of inflammasome signaling (IL-1 beta secretion). THP-1 LPS/ATP IL-1B secretion, AlphaLISA, 16 h; hits give low values. activity change, % at 57.5 µM. hit rate 4.7% among 360,000; in the data active = activity change below about -50%; inconclusive = mostly about -30% to -49%
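THP-1 cells pretreated 1 hr with compounds (up to 57.5 uM final), then stimulated with LPS (250 ng/mL final) plus ATP (1.25 mM final); secreted IL-1B measured by AlphaLISA after 16 hr, decreased signal indicating inhibition.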
ATXN viability: reduces viability in counter-screen for ATXN expression inhibitors; S2 cells (HEK-293 line with an ATXN2-luciferase reporter) viability, CellTiter-Fluor protease fluorescence, 24 h; Potency, µM (highest dose often 56.7 µM), hits mostly cytotoxic; hit rate 0.49% among 400,000; AID 651635; also: nearly all actives have a fitted effect of over 40% in size
USP2a block: blocks human ubiquitin-specific protease USP2a | hit rate 0.01% among 330,000 | USP2 core, Ub-CHOP2 coupled fluorogenic reporter, 485/531 | Potency, µM (doses to about 38.3 µM), actives largely listed as inhibitors | AID 463254
Target sequence (O75604 whole entry, looked up): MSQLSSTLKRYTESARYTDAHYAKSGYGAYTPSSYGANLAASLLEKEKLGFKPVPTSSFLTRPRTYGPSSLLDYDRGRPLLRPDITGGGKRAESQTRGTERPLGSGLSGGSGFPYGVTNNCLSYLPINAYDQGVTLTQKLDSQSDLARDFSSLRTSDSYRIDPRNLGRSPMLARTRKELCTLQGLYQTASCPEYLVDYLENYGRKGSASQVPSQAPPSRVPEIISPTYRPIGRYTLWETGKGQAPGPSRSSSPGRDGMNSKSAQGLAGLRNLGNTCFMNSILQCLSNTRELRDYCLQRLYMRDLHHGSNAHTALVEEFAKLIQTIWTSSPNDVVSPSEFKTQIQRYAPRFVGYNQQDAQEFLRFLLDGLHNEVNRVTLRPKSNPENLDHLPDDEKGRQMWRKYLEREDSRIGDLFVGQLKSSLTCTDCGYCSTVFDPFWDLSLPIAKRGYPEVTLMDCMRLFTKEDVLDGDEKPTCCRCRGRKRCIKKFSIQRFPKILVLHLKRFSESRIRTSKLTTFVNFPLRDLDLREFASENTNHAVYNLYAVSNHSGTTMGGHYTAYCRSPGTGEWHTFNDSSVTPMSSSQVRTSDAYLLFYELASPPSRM
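USP2 core (10nM final) preincubated 30min RT with compound in 20mM Tris-HCl pH 8.0, 2mM CaCl2, 2mM beta-mercaptoethanol, 0.05% CHAPS; 25nM Ub-CHOP2 plus 25nM reporter substrate added, fluorescence (Ex485/Em531) read after 60min.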
USP1 inh: inhibitors of human USP1/UAF1 deubiquitinase. O94782. AID 743255. Potency, µM (titrated, usually from 57.1 µM), hits mostly inhibitors. recombinant USP1/UAF1, Ub-Rhodamine cleavage fluorescence. hit rate 0.23% among 390,000; also: nearly all actives have a fitted effect of over 60% in size
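USP1/UAF1 complex at 1 nM was preincubated with compound for 15 min at room temperature, then Ub-Rho substrate (150nM final) was added. Fluorescence (480/540 nm) was read kinetically, 6 reads every 60 seconds.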
SKNSH spheroid: kills SK-N-SH neuroblastoma spheroids in orthogonal 3D test; shares compounds with ATXN2 expr inh; hit rate 70% among 65; AID 1347135; SK-N-SH 3D spheroid viability, PI/Hoechst imaging, 72 h; Potency, µM (top dose mostly 30.7 µM), usual class: inhibitors
SJGBM2 3D viab: lowers viability of SJ-GBM2 3D spheroids. shares compounds with ATXN2 expr inh. SJ-GBM2 3D spheroid viability, PI/Hoechst imaging, 72 h. Potency, µM (titrated, usually from 30.7 µM), actives largely listed as inhibitors. hit rate 80% among 65
Daoy spheroid: reduced viability of Daoy 3D spheroids, orthogonal test; Potency, µM (top dose mostly 30.7 µM), actives largely listed as inhibitors; AID 1347137; Daoy 3D spheroid viability, PI/Hoechst imaging, 72 h; hit rate 50% among 65; shares compounds with ATXN2 expr inh
TC32 3D caspase: caspase activation in TC32 3D spheroids, orthogonal test. hit rate 30% among 65. shares compounds with ATXN2 expr inh. Potency, µM (series often up to 30.7 µM), most hits filed as inhibitors. AID 1347138. TC32 3D spheroids, caspase-3/7 fluorescence imaging, 24 h
TC32 spheroid: kills TC32 spheroids in orthogonal 3D test. shares compounds with ATXN2 expr inh. TC32 3D spheroid viability, PI/Hoechst imaging, 72 h. Potency, µM (titrated, usually from 30.7 µM), usual class: inhibitors. hit rate 60% among 65. AID 1347139
MG63 spheroid: MG-63 (6-TG R) 3D spheroid viability loss; MG-63 (6-TG R) 3D spheroid viability, PI/Hoechst imaging, 72 h; hit rate 50% among 65; shares compounds with ATXN2 expr inh; AID 1347140; Potency, µM (series often up to 30.7 µM), usual class: inhibitors
RD spheroid: RD 3D spheroid viability loss. shares compounds with ATXN2 expr inh. RD rhabdomyosarcoma 3D spheroid viability, PI/Hoechst imaging, 72 h. Potency, µM (highest dose often 30.7 µM), actives largely listed as inhibitors. hit rate 50% among 65. AID 1347141
Of the large screens only hits and unclear results are named; the others gave an inactive call (follow-up assays come after a bar, where shown); ! = repeats disagree. The list is not random: actives were taken first. Their share in the collection is about 4.8%. Unless noted, calls follow the shape of the dose curve; as a rule, active = well fitted curve in the direction sought with a large enough effect; inconclusive = small, poorly fitted or top-dose-only effect, or another doubt; inactive = no such curve, though single readings can be large; an effect the other way counts as inactive or inconclusive.

CC(C)(C)C(=O)OCOP(=O)(COCCn1cnc2c(N)ncnc21)OCOC(=O)C(C)(C)C	ATXN2 expr inh 3.55µM! (no result: IL-1B inflam inh, USP2a block, USP1 inh) | SKNSH spheroid 5.11µM | SJGBM2 3D viab 4.06µM | Daoy spheroid inconclusive | TC32 3D caspase inactive | TC32 spheroid 2.56µM | MG63 spheroid inconclusive | RD spheroid inconclusive
Cc1cc2c(cc1S(=O)(=O)C(C)CC(=O)NC1CCC(C)CC1)OCC(=O)N2 (centres undefined)	none (no result: IL-1B inflam inh, USP2a block)
Cc1cccc(C)c1NC(=O)C(c1ccccc1)n1c(=O)c(-c2ccco2)nc2ccccc21 (centres undefined)	none (no result: ATXN2 expr inh, ATXN viability, USP2a block, USP1 inh)
CC(=O)[C@]1(O)Cc2c(O)c3c(c(O)c2[C@@H](O[C@H]2C[C@H](N)[C@H](O)[C@H](C)O2)C1)C(=O)c1ccccc1C3=O	ATXN2 expr inh 12.6µM!, IL-1B inflam inh -105.8, USP1 inh 28.2µM (no result: ATXN viability, USP2a block) | SKNSH spheroid 0.0909µM | SJGBM2 3D viab 0.162µM | Daoy spheroid 1.81µM | TC32 3D caspase 7.22µM | TC32 spheroid 0.204µM | MG63 spheroid 1.14µM | RD spheroid 1.62µM
C[C@@H]1C[C@H]2[C@@H]3CCC4=CC(=O)C=C[C@]4(C)[C@@]3(Cl)[C@@H](O)C[C@]2(C)[C@@]1(OC(=O)c1ccco1)C(=O)CCl	ATXN2 expr inh inconclusive, IL-1B inflam inh -89.0, ATXN viability inconclusive, USP1 inh inconclusive | SKNSH spheroid inactive | SJGBM2 3D viab inconclusive | Daoy spheroid inactive | TC32 3D caspase inactive | TC32 spheroid inactive | MG63 spheroid inactive | RD spheroid inactive
COc1cccc2c1C(=O)c1c(O)c3c(c(O)c1C2=O)C[C@@](O)(C(=O)CO)C[C@@H]3O[C@H]1C[C@H](N)[C@@H](O)[C@H](C)O1	ATXN2 expr inh 0.432µM!, USP1 inh 28.2µM (no result: ATXN viability, USP2a block) | SKNSH spheroid 0.511µM | SJGBM2 3D viab 0.909µM | Daoy spheroid 1.62µM | TC32 3D caspase 1.02µM | TC32 spheroid 0.81µM | MG63 spheroid 5.11µM | RD spheroid 9.09µM
COc1ccc2oc(=O)cc(-c3cc4cccc(OC)c4o3)c2c1	USP1 inh inconclusive
C[C@H]1[C@@H](OC(=O)CCC(=O)O)O[C@@H]2O[C@@]3(C)CC[C@@H]4[C@H](C)CC[C@@H]1[C@@]24OO3	ATXN2 expr inh inconclusive (no result: IL-1B inflam inh, ATXN viability, USP2a block, USP1 inh) | SKNSH spheroid inconclusive | SJGBM2 3D viab 1.28µM | Daoy spheroid inactive | TC32 3D caspase inconclusive | TC32 spheroid inconclusive | MG63 spheroid inconclusive | RD spheroid 0.909µM
CN(C)CCN(C(=O)c1ccc(C(=O)c2ccccc2)cc1)c1nc2cc3c(cc2s1)OCCO3	none
COc1ccc(-c2ccc3ncc4c(c3c2)n(-c2ccc(N3CCNCC3)c(C(F)(F)F)c2)c(=O)n4C)cn1	ATXN2 expr inh 7.69µM (no result: IL-1B inflam inh, ATXN viability, USP2a block, USP1 inh) | SKNSH spheroid 0.25µM | SJGBM2 3D viab 0.0314µM | Daoy spheroid 0.0056µM | TC32 3D caspase 0.498µM | TC32 spheroid 0.125µM | MG63 spheroid 0.0056µM | RD spheroid 0.158µM
COc1c(C)c2c(c(O)c1C/C=C(\C)CCC(=O)OCCN1CCOCC1)C(=O)OC2	ATXN viability inconclusive (no result: IL-1B inflam inh, USP2a block, USP1 inh) | SKNSH spheroid inconclusive | SJGBM2 3D viab 0.228µM | Daoy spheroid inconclusive | TC32 3D caspase inactive | TC32 spheroid inconclusive | MG63 spheroid 0.81µM | RD spheroid inconclusive
Cc1ccc(Nc2c(-c3ccc(N4CCOCC4)cc3)nc3cccc(C)n23)cc1	USP1 inh inconclusive (no result: IL-1B inflam inh, USP2a block)
CCc1nc(N)nc(N)c1-c1ccc(Cl)cc1	ATXN2 expr inh inconclusive | SKNSH spheroid inconclusive | SJGBM2 3D viab 0.909µM | Daoy spheroid inconclusive | TC32 3D caspase inactive | TC32 spheroid inconclusive | MG63 spheroid inconclusive | RD spheroid inconclusive
O=C(NNc1c2ccccc2nc2ccccc12)c1ccc(Cl)cc1	ATXN viability inconclusive
COc1cc([C@@H]2c3cc4c(cc3[C@@H](O[C@@H]3O[C@@H]5CO[C@@H](C)O[C@@H]5[C@H](O)[C@@H]3O)[C@H]3COC(=O)[C@H]23)OCO4)cc(OC)c1O	ATXN2 expr inh 0.769µM (no result: IL-1B inflam inh, ATXN viability, USP2a block, USP1 inh) | SKNSH spheroid 0.574µM | SJGBM2 3D viab 0.256µM | Daoy spheroid 0.456µM | TC32 3D caspase inconclusive | TC32 spheroid 0.256µM | MG63 spheroid inconclusive | RD spheroid inconclusive
Cc1ccc2nc(-c3ccc(Cl)c(NC(=O)COc4ccc([N+](=O)[O-])cc4)c3)oc2c1	none (no result: IL-1B inflam inh, USP2a block)
COc1cc([C@@H]2c3cc4c(cc3C(O[C@@H]3O[C@@H]5CO[C@@H](c6cccs6)OC5[C@H](O)[C@H]3O)C3COC(=O)[C@@H]32)OCO4)cc(OC)c1O (some centres undefined)	none (no result: ATXN2 expr inh, IL-1B inflam inh, ATXN viability, USP2a block, USP1 inh) | SKNSH spheroid 0.0574µM | SJGBM2 3D viab 0.0323µM | Daoy spheroid 0.0406µM | TC32 3D caspase inconclusive | TC32 spheroid 0.0162µM | MG63 spheroid 4.06µM | RD spheroid 5.74µM
COC(=O)CC1c2cc(OC)c(OC)cc2CCN1C(=O)Nc1ccc(C)cc1Cl (centres undefined)	none (no result: ATXN2 expr inh, IL-1B inflam inh, ATXN viability, USP2a block)
Cc1c(N2C(=O)/C(=C3/C(=O)N(C)c4ccccc43)SC2=S)c(=O)n(-c2ccccc2)n1C	none
